Shown is part of a subset that was picked to be rich in hits.
TTR transcr act = TTR transcription activators in neuroblastoma reporter cells, primary screen, cell-based, luminescence, SH-SY5Y, TTR promoter Gaussia luciferase; 100% = recombinant luciferase protein wells; activation, % at 16.7 µM; 92,000 tested, 1.3% active; AID 1117267, 2014;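 active means activation above the mean of all tested compounds plus 3 SD, cut at about 9.5% in these data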;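 further: cells exposed to compounds for one day before reading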
HuH7 TTR inh = TTR promoter reporter inhibitors in hepatoma cells, counter-screen for TTR transcription activator project, cell-based, luminescence, HuH7 hepatoma; shares compounds with TTR transcr act; HuH7 TTR promoter-Gaussia luciferase reporter; inhibition, % at 16.7 µM; 1,100 tested, 4% active;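 active means average inhibition above the solvent-only control wells' mean plus 3 SD, cut at about 15% in these data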;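 further: inhibitors lower well luminescence so higher value means more inhibition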
TTR up confirm = TTR transcription activators, retest, confirmation, cell-based, luminescence, SH-SY5Y, triplicate; shares compounds with TTR transcr act; SHSY5Y TTR promoter Gaussia luciferase; 100% = purified Lucia enzyme wells, no cells; activation, % at 16.7 µM; 1,100 tested, under 10 active; AID 1117280, 2014;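 active means mean activation above a set limit taken from the earlier primary screen, cut at about 11% in these data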
Numbers stand for hits.

How did C=CCn1c(Sc2nc(C)cs2)nc2c1c(=O)[nH]c(=O)n2C do in these assays?
TTR transcr act: inactive

What do the screens show for `NC(Cc1ccccc1)c1csc(Nc2ccc(C(=O)NCCCO)cn2)n1` (stereo not given)?
TTR transcr act: inactive

What do the screens show for `CCN(C(=O)c1ccc(Cl)c([N+](=O)[O-])c1)c1ccccc1`?
TTR transcr act: inactive

Results for Cc1ccccc1CN1CCCCC(NC(=O)c2ccc(F)cc2)C1=O (stereo not given) ?
TTR transcr act: inactive

Results for CC(=O)N1CCN(c2cc(-c3ccco3)nc3cc(-c4ccccc4)nn23)CC1 ?
TTR transcr act: inactive

Results for CSc1ccc(S(=O)(=O)N2CCC(C(=O)NC3CC3)CC2)cc1 ?
TTR transcr act: 17.8; HuH7 TTR inh: inactive; TTR up confirm: inactive

What do the screens show for `O[C@H]1C[C@H](c2ccccc2)N(CC2CCCCC2)C[C@@H]1n1cc(-c2ccc(F)cc2)nn1`?
TTR transcr act: inactive

Results for COc1cc2ccccc2cc1C(=O)N1CCN(c2ccccc2O)CC1 ?
TTR transcr act: inactive

Results for COc1ccc(CCNC(=O)c2ccc([N+](=O)[O-])cc2Cl)cc1OC ?
TTR transcr act: 25.8; HuH7 TTR inh: inactive; TTR up confirm: inactive

What do the screens show for `Cc1cccc(NC(=O)CSc2nnc(NC(=O)c3ccco3)s2)c1`?
TTR transcr act: 11; HuH7 TTR inh: inactive; TTR up confirm: inactive

What do the screens show for `CC(C)C(=O)Nc1cccc(-c2nc3ccccc3o2)c1`?
TTR transcr act: inactive

Results for NC1=NS(=O)(=O)Nc2ccccc21 ?
TTR transcr act: inactive

Results for CCOC(=O)C(=O)Nc1ccccc1C(=O)OCC ?
TTR transcr act: inactive

What do the screens show for `O=C(O)CCSCCCN1C(=O)c2cccc3cccc(c23)C1=O`?
TTR transcr act: inactive

Results for CN(C)c1ccc(/C=N/NC(=O)CN2CCCCC2)cc1Br ?
TTR transcr act: inactive

How did COc1ccccc1N1CCN(c2nccc(C)n2)CC1 do in these assays?
TTR transcr act: inactive

Results for Cc1cc2oc(C(=O)N(Cc3ccccc3)C3CCS(=O)(=O)C3)cc(=O)c2cc1Cl (stereo not given) ?
TTR transcr act: inactive

What do the screens show for `CC(OC(=O)COc1ccccc1)C(=O)NC1CCCC1` (stereo not given)?
TTR transcr act: inactive

Results for CN1CCN(NC(=O)c2ccc(COc3ccccc3Br)o2)CC1 ?
TTR transcr act: inactive

Results for O=C(c1ccc(COCC(F)(F)F)o1)N1CCCCCC1 ?
TTR transcr act: inactive

How did C=CCNC(=S)Nc1sc2c(c1C(=O)OCC)CC(C)(CC)OC2 (stereo not given) do in these assays?
TTR transcr act: inactive

How did CC(c1ccccc1)N1CC[C@H]2C=CC[C@@H](C(=O)Nc3ccc(F)c(F)c3)[C@H]2C1=O (stereo not given in full) do in these assays?
TTR transcr act: inactive

What do the screens show for `Cc1ccc(NCCC(=O)c2cccc([N+](=O)[O-])c2)c(C)c1`?
TTR transcr act: 16.4; HuH7 TTR inh: inactive; TTR up confirm: inactive

What do the screens show for `OCCNCc1ccc(OC2CCCC2)cc1`?
TTR transcr act: inactive

Results for O[C@@H]1CN(CC2CCCCC2)[C@@H](c2ccccc2)C[C@H]1n1cc(C2CC2)nn1 ?
TTR transcr act: inactive

What do the screens show for `O=C(NCc1ccc(F)cc1)C1CCCN(S(=O)(=O)c2cccc3nonc23)C1` (stereo not given)?
TTR transcr act: inactive

How did CN(C)C(=O)c1ccc(OCC(F)(F)F)nc1 do in these assays?
TTR transcr act: 13; HuH7 TTR inh: inactive; TTR up confirm: inactive

How did CCC(C)CCN1C(N(C)C)=NC[C@@H]1Cc1ccccc1 (stereo not given in full) do in these assays?
TTR transcr act: inactive

How did COc1cc(C(=O)NCCC(=O)NCCCN2CCCCC2)cc(OC)c1OC do in these assays?
TTR transcr act: 20

What do the screens show for `CO[C@H]([C@H](C)/C=C/N(C)C=O)[C@@H](C)C(=O)CC[C@H](C)[C@H](O)[C@H](C)[C@H]1OC(=O)/C=C/C(C)=C/C[C@H](O)C[C@@H]2C=CC[C@@H](C[C@H](OC)[C@@H](CO)[C@@H](OC)C[C@@H](OC)[C@@H]1C)O2`?
TTR transcr act: inactive

What do the screens show for `Cc1cc(C)cc(SCc2noc(C(=O)NCc3ccccc3)c2C(=O)NCc2ccccc2)c1`?
TTR transcr act: inactive

Results for CCn1cc(Br)c(C(=O)NN)n1 ?
TTR transcr act: 15.6; HuH7 TTR inh: inactive; TTR up confirm: inactive

How did COc1ccc(C(C)(C)C)cc1NC(=O)COC(=O)c1ccc([N+](=O)[O-])o1 do in these assays?
TTR transcr act: inactive

Results for COc1ccc(CN2CC(=O)N(c3ccc(C)c(C)c3)C2=S)cc1OC ?
TTR transcr act: inactive

What do the screens show for `CC(=O)Nc1sc(C)c(C)c1C(=O)OCC(=O)Nc1ccc(S(N)(=O)=O)cc1`?
TTR transcr act: inactive

What do the screens show for `Cc1ccc(N(CC(=O)NC(C)C)C(=O)CCC(=O)Nc2nccs2)cc1`?
TTR transcr act: inactive

What do the screens show for `Cc1ccc2nc(SCC(=O)Nc3nonc3C)[nH]c2c1`?
TTR transcr act: 10; HuH7 TTR inh: inactive; TTR up confirm: inactive

How did CCOc1ccc(NC(=O)C2CCCN(C(=O)NCc3ccccc3)C2)cc1 (stereo not given) do in these assays?
TTR transcr act: 11.4

How did Cn1c(=O)cc(SCC(=O)NCC2CCCO2)c2ccccc21 (stereo not given) do in these assays?
TTR transcr act: inactive

Results for O=C(NC1CC1)C1CCN(c2ccc(S(=O)(=O)N3CCOCC3)cc2Cl)CC1 ?
TTR transcr act: inactive

Results for CS/C(=C\[N+](=O)[O-])Nc1ccc(OC(F)(F)F)cc1 ?
TTR transcr act: inactive

How did O=C1Oc2ccccc2C2(O)C3CCCCCC3C12 (stereo not given) do in these assays?
TTR transcr act: 13; HuH7 TTR inh: inactive; TTR up confirm: inactive

What do the screens show for `CCOC(=O)Cn1c(=O)oc2cc(S(=O)(=O)N(CCN(C)C)Cc3ccccc3)ccc21`?
TTR transcr act: inactive

What do the screens show for `CN(CCO)c1cc(N2CCN(C(=O)c3ccco3)CC2)c2nonc2c1[N+](=O)[O-]`?
TTR transcr act: inactive

How did CC1CCCC(C)N1C(=O)COC(=O)c1ccc[nH]c1=O (stereo not given) do in these assays?
TTR transcr act: inactive

What do the screens show for `O=C(CCN1C(=O)COc2ccccc21)N1CCN(c2ccccn2)CC1`?
TTR transcr act: inactive

Results for Cc1cc(NCCO)c2cc(O)ccc2n1 ?
TTR transcr act: inactive

How did CCCCCCCCN1C(=O)[C@@H](CC(=O)NCCCCc2ccccc2)C[C@@]2(C(=O)OC)C1=C[C@H](COCc1ccccc1)O[C@@H]2C do in these assays?
TTR transcr act: inactive

What do the screens show for `Clc1cccc(Cl)c1C1Nc2cccc3cccc(c23)N1`?
TTR transcr act: inactive

Results for CCOC(=O)C1=C(c2ccccc2)NC(=O)NC1c1ccc(N(C)C)cc1 (stereo not given) ?
TTR transcr act: 14; HuH7 TTR inh: inactive; TTR up confirm: inactive

Source: PubChem (The Scripps Research Institute Molecular Screening Center)
